Source: PubChem BioAssay (NCI)
About 83,000 compounds went through this panel and 20% of them were active in at least one assay; those are over-represented in the sample as a whole.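 Growth was measured after 48 h exposure to one concentration of compound in 96-well plates. Values under 10 count as active.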 Calls of active or inactive are those of the source.

Key:
Experiment in all cases: NCI-60 one-dose screen, 48 h (100 = growth as untreated, 0 = no growth, -100 = all killed)
Details in all cases: 10 µM unless noted
NCI-H23 lung = test system: NCI-H23 lung
NCI-H226 lung = test system: NCI-H226 lung
NCI-H322M lung = test system: NCI-H322M lung
HOP-62 NSCLC = test system: HOP-62 NSCLC
NCI-H460 lung = test system: NCI-H460 lung
HOP-92 NSCLC = test system: HOP-92 NSCLC
NCI-H522 lung = test system: NCI-H522 lung
A549/ATCC NSCLC = test system: A549/ATCC NSCLC
786-0 renal = test system: 786-0 renal
COLO 205 colon = test system: COLO 205 colon
DU-145 prostate = test system: DU-145 prostate
K-562 leukemia = test system: K-562 leukemia
MALME-3M melanoma = test system: MALME-3M melanoma
MDA-MB-231 breast = test system: MDA-MB-231 breast
RXF 393 renal = test system: RXF 393 renal
SF-268 CNS = test system: SF-268 CNS
SF-295 CNS = test system: SF-295 CNS
SF-539 CNS = test system: SF-539 CNS
UACC-257 melanoma = test system: UACC-257 melanoma
M14 melanoma = test system: M14 melanoma

Measured: growth

COc1cc(C(=O)/C=C/c2cn(-c3ccccc3)nc2-c2cccc(Nc3ccnc4cc(Cl)ccc34)c2)cc(OC)c1OC
inactive: NCI-H23 lung 100% | NCI-H226 lung 98.1% | NCI-H322M lung 88.1% | HOP-62 NSCLC 78.2% | NCI-H460 lung 90.5% | HOP-92 NSCLC 73.3% | NCI-H522 lung 106% | A549/ATCC NSCLC 91.5% | 786-0 renal 89% | COLO 205 colon 88.9% | DU-145 prostate 76.9% | K-562 leukemia 59.5% | MALME-3M melanoma 73% | MDA-MB-231 breast 62.9% | RXF 393 renal 86.7% | SF-268 CNS 93.6% | SF-295 CNS 117% | SF-539 CNS 98% | UACC-257 melanoma 111% | M14 melanoma 100%

CNC(=O)c1cc(Oc2ccc(NC(=O)c3nc(S(C)(=O)=O)sc3-c3ccc(F)cc3)cc2)ccn1
active: DU-145 prostate -57.5%
inactive: NCI-H23 lung 94.8% | NCI-H226 lung 101% | NCI-H322M lung 28.2% | HOP-62 NSCLC 94.9% | NCI-H460 lung 84.7% | HOP-92 NSCLC 138% | NCI-H522 lung 53.4% | A549/ATCC NSCLC 94.8% | 786-0 renal 98.3% | COLO 205 colon 69.1% | K-562 leukemia 86.8% | MALME-3M melanoma 94.5% | MDA-MB-231 breast 119% | RXF 393 renal 104% | SF-268 CNS 98.8% | SF-295 CNS 95.3% | SF-539 CNS 97.4% | UACC-257 melanoma 65.7% | M14 melanoma 87.8%

O=C(Nc1ccc(Oc2ccc(NC(=O)Nc3ccccc3Cl)cc2)cc1)Nc1ccccc1Cl
inactive: NCI-H23 lung 41.8% | NCI-H226 lung 61.9% | NCI-H322M lung 75.7% | HOP-62 NSCLC 81% | NCI-H460 lung 30.2% | HOP-92 NSCLC 38% | 786-0 renal 78.7% | COLO 205 colon 49% | DU-145 prostate 24.2% | K-562 leukemia 33.6% | MALME-3M melanoma 66.7% | MDA-MB-231 breast 72.3% | SF-268 CNS 40.3% | SF-295 CNS 71.2% | SF-539 CNS 62.8% | UACC-257 melanoma 60.5% | M14 melanoma 65%
active: NCI-H522 lung -10.4% | A549/ATCC NSCLC -3.15% | RXF 393 renal -15.8%

CN1CCN(Cc2ccc(NC(=O)c3cccc(C#Cc4cnc(N)c5ncccc45)c3F)cc2C(F)(F)F)CC1
active: NCI-H460 lung -71.8% | NCI-H522 lung -9.1% | 786-0 renal -88.2% | DU-145 prostate -72.4% | K-562 leukemia -19.7% | MALME-3M melanoma -78.9% | MDA-MB-231 breast -74.2% | RXF 393 renal -76.5% | SF-539 CNS -29% | UACC-257 melanoma -61.6% | M14 melanoma -76.4%
inactive: NCI-H23 lung 61.4% | NCI-H226 lung 19.3% | NCI-H322M lung 46.7% | HOP-62 NSCLC 49.4% | HOP-92 NSCLC 26.5% | A549/ATCC NSCLC 38.2% | COLO 205 colon 42.5% | SF-268 CNS 67.2% | SF-295 CNS 85.3%

COc1cc2nccc(Oc3ccc(NC(=O)C4(C(=O)Nc5ccc(F)cc5)CC4)cc3)c2cc1Oc1ccc(N)cn1
inactive: NCI-H23 lung 49.3% | NCI-H226 lung 36.5% | NCI-H322M lung 49.4% | HOP-62 NSCLC 51.2% | NCI-H460 lung 31% | NCI-H522 lung 51.3% | A549/ATCC NSCLC 22.7% | 786-0 renal 39.1% | DU-145 prostate 49.5% | MALME-3M melanoma 43.1% | MDA-MB-231 breast 42.7% | RXF 393 renal 11.5% | SF-268 CNS 36.8% | UACC-257 melanoma 34% | M14 melanoma 39.8%
active: HOP-92 NSCLC -11.5% | COLO 205 colon 8.91% | K-562 leukemia 3.07% | SF-295 CNS 0.157% | SF-539 CNS 5.06%

Cc1nc2ccc(Nc3nc(Cl)nc(N4CCOCC4)n3)cc2n1Cc1ccccc1
active: NCI-H522 lung -38.6%
inactive: NCI-H23 lung 16.5% | NCI-H226 lung 82.5% | NCI-H322M lung 51% | HOP-62 NSCLC 50.1% | NCI-H460 lung 91.3% | HOP-92 NSCLC 36.1% | A549/ATCC NSCLC 92% | 786-0 renal 68.3% | COLO 205 colon 100% | DU-145 prostate 94.2% | K-562 leukemia 25.7% | MALME-3M melanoma 96.8% | MDA-MB-231 breast 64.4% | RXF 393 renal 65.1% | SF-268 CNS 77% | SF-295 CNS 87.3% | SF-539 CNS 84.7% | UACC-257 melanoma 104% | M14 melanoma 103%

CCCCCCCCCCCCCCCc1cc(O)ccc1[N+](=O)[O-]
inactive: NCI-H23 lung 79.6% | NCI-H226 lung 96.9% | NCI-H322M lung 100% | HOP-62 NSCLC 96% | NCI-H460 lung 102% | HOP-92 NSCLC 59.9% | NCI-H522 lung 28% | A549/ATCC NSCLC 96.8% | 786-0 renal 97.9% | COLO 205 colon 96% | DU-145 prostate 104% | K-562 leukemia 67.7% | MALME-3M melanoma 96.4% | MDA-MB-231 breast 69.2% | RXF 393 renal 95% | SF-268 CNS 91.6% | SF-295 CNS 94.3% | SF-539 CNS 103% | UACC-257 melanoma 87.3% | M14 melanoma 93.1%

Cc1cc(Cl)c2ccc(N(C)C)cc2n1
inactive: NCI-H23 lung 100% | NCI-H226 lung 97.6% | NCI-H322M lung 110% | HOP-62 NSCLC 95.5% | NCI-H460 lung 106% | HOP-92 NSCLC 102% | A549/ATCC NSCLC 94.9% | 786-0 renal 99% | COLO 205 colon 102% | DU-145 prostate 113% | K-562 leukemia 88.7% | MALME-3M melanoma 108% | MDA-MB-231 breast 102% | RXF 393 renal 95.5% | SF-268 CNS 102% | SF-295 CNS 100% | SF-539 CNS 106% | UACC-257 melanoma 97.4% | M14 melanoma 100%
active: NCI-H522 lung -10.1%
